Assay results published in PubChem BioAssay (NCATS).
Values joined by “and” are separate entries in the source; they are usually repeats but may differ in a detail not shown here. Identical values can stand only once. Results filed as inconclusive are left out. Where a structure was tested more than once in an assay, its records may differ in their call. Active and inactive are the calls of the source. Calls follow the shape of the dose curve; as a rule, active = well fitted curve in the direction sought with a large enough effect; inconclusive = small, poorly fitted or top-dose-only effect, or another doubt; inactive = no such curve, though single readings can be large; an effect the other way counts as inactive or inconclusive.

How the values were obtained:
[1] = Viability qHTS for spleen associated tyrosine kinase inhibitor (SYKi) naive MV4-11 cells (AID 1963823); also: nearly all actives have a fitted effect of over 40% in size; also: potency is read from the fitted curve at half-maximal effect
Method in brief: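 SYK inhibitor-naive MV4-11 cells, 500 per well, exposed to compounds for 72 hr at 37 C, 5% CO2. Viability read as CellTiter-Glo luminescence after 10 min at room temperature.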

[2] = Quantitative highthroughput screen to assess conditional lethalithy of NOMO1 cells grown in RPMI1640 with dialyzed fetal bovine serum (RPMI+ds) (AID 1963877); also: nearly all actives have a fitted effect of over 30% in size; also: potency is read from the fitted curve at half-maximal effect;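 as to Viability: series mostly up to about 46 µM; 100% = DMSO control wells and 0% = empty wells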
Method in brief: (§1)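 Each medium arm—HPLM with 10% dialyzed FBS, or RPMI1640 with 5 mM glucose and 10% untreated or dialyzed FBS—was screened against an 11-point, 3-fold compound titration for 48 h at 37 °C, with CellTiter-Glo luminescence as endpoint.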

[3] = Quantitative highthroughput screen to assess conditional lethalithy of NOMO1 cells grown in Human Plasma-Like Medium with dialyzed fetal bovine serum (HPLM+ds) (AID 1963878); also: nearly all actives have a fitted effect of over 35% in size; also: potency is read from the fitted curve at half-maximal effect;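 as to Viability: 100% = DMSO wells and 0% = empty wells on each plate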
Method in brief: as §1

[4] = Quantitative highthroughput screen to assess conditional lethalithy of P12 Ichikawa cells grown in Human Plasma-Like Medium with dialyzed fetal bovine serum (HPLM+ds) (AID 1963879); details: Potency: viability; also: nearly all actives have a fitted effect of over 35% in size; also: potency is read from the fitted curve at half-maximal effect; as to Viability: series mostly up to about 46 µM
Method in brief: as §1

[5] = Quantitative highthroughput screen to assess conditional lethalithy of P12 Ichikawa cells grown in RPMI1640 with dialyzed fetal bovine serum (RPMI+ds) (AID 1963880); details: Potency: P12-Ichikawa viability; also: nearly all actives have a fitted effect of over 35% in size; also: potency is read from the fitted curve at half-maximal effect;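 as to Viability: 100% = DMSO wells and 0% = empty wells on each plate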
Method in brief: as §1

[6] = Quantitative highthroughput screen to assess conditional lethalithy of P12 Ichikawa cells grown in RPMI1640 with untreated serum (RPMI+s) (AID 1963881); details: Potency: viability; also: nearly all actives have a fitted effect of over 35% in size; also: potency is read from the fitted curve at half-maximal effect;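 as to Viability: series mostly up to about 46 µM; 100% = DMSO wells and 0% = empty wells without cells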
Method in brief: as §1

[7] = Quantitative highthroughput screen to assess conditional lethalithy of SEM cells grown in Human Plasma-Like Medium with dialyzed fetal bovine serum (HPLM+ds) (AID 1963882); also: nearly all actives have a fitted effect of over 35% in size; also: potency is read from the fitted curve at half-maximal effect; as to Viability: series mostly up to about 46 µM
Method in brief: as §1

[8] = Quantitative highthroughput screen to assess conditional lethalithy of SEM cells grown in RPMI1640 with unreated serum (RPMI+s) (AID 1963883); also: nearly all actives have a fitted effect of over 35% in size; also: potency is read from the fitted curve at half-maximal effect;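 as to Viability: 100% = DMSO wells and 0% = empty wells without cells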
Method in brief: as §1

[9] = Quantitative highthroughput screen to assess conditional lethalithy of SEM cells grown in RPMI1640 with dialyzed fetal bovine serum (RPMI+ds) (AID 1963884); also: nearly all actives have a fitted effect of over 35% in size; also: potency is read from the fitted curve at half-maximal effect;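 as to Viability: series mostly up to about 46 µM; 100% = DMSO control wells and 0% = empty wells without cells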
Method in brief: as §1

[10] = Cellular viability qHTS for adrenocortical cancer (ACC) cell line NCI-H295R (AID 1963990); also: nearly all actives have a fitted effect of over 60% in size; also: potency is read from the fitted curve at half-maximal effect
Method in brief: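 IC50 and maximal efficacy derive from four-parameter logistic modelling of titration curves, with reads scaled between DMSO-only wells (0%) and doxorubicin hydrochloride (100% inhibition). Compounds spanned up to 46 uM over 48 h.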

[11] = Quantitative highthroughput screen to assess conditional lethalithy of NOMO1 cells grown in RPMI1640 with untreated serum (RPMI+s) (AID 1963876)
Method in brief: as §1

[12] = Cellular viability qHTS for adrenocortical cancer (ACC) cell line SW-13 (AID 1963989); details: SW-13 ACC cells viability, CellTiter-Glo, 48 h; activity (max response): stronger effect = lower value; also: nearly all actives have a fitted effect of over 65% in size; also: potency is read from the fitted curve at half-maximal effect;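 as to activity (max response): cells grown in serum-free medium with ITS supplement; % is scaled to controls: 0 for no effect and ±100 for the full control effect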
Method in brief: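 Luminescent ATP read-out (CellTiter-Glo, 20 min at room temperature) measured metabolically competent SW-13 cells after 48 h compound treatment. Final concentrations spanned up to 46 uM; bortezomib served as positive control.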

COCCn1c2c([n+](Cc3cnccn3)c1C)C(=O)c1ccccc1C2=O
active: Potency [1] 0.0093 µM | Potency [2] 105 nM | Potency [3] 66.2 nM | Potency [4] 235 nM | Potency [5] 187 nM | Potency [6] 166 nM | Potency [7] 16.6 nM | Potency [8] 66.2 nM | Potency [9] 41.8 nM | Potency [10] 2.82 µM

CCCCN(CCCC)C(=O)CN1C[C@H](c2ccc3c(c2)OCO3)[C@@H](C(=O)O)[C@@H]1c1ccc(OC)cc1
inactive: Potency [11] | Potency [4] | Potency [5] | activity (max response) [12] -6% | Potency [10]
active: Potency [1] 16.6 µM | Potency [7] 2090 nM

CC1(C)O[C@H]2CC(=O)OC[C@]23[C@H]2CC[C@@]4(C)[C@H](c5ccoc5)OC(=O)[C@H]5O[C@]54[C@]2(C)C(=O)C[C@@H]13
inactive: Potency [1] | Potency [11] | Potency [2] | Potency [4] | Potency [5] | Potency [6] | Potency [7] | Potency [8] | Potency [9] | activity (max response) [12] 7.85% | Potency [10]

Cc1cnc(-c2cnc(NCCNc3ccc(C#N)cn3)nc2-c2ccc(Cl)cc2Cl)[nH]1
inactive: Potency [11] | Potency [10]
active: Potency [1] 14.6 µM

COc1c2occc2cc2ccc(=O)oc12
inactive: Potency [1] | Potency [11] | Potency [2] | Potency [3] | Potency [7] | Potency [8] | Potency [9] | Potency [10]
active: Potency [5] 7430 nM

CN(C)c1ccc(C(=C2C=CC(=[N+](C)C)C=C2)c2ccc(N(C)C)cc2)cc1
active: Potency [1] 0.332 µM | Potency [3] 118 nM | Potency [4] 264 nM | Potency [5] 132 nM | Potency [6] 118 nM | Potency [7] 118 nM | Potency [8] 105 nM | Potency [9] 93.5 nM | Potency [12] 651 nM and 1.58 µM | Potency [10] 920 nM and 2.82 µM

COC(=O)[C@H]1[C@H]2C[C@@H]3c4[nH]c5cc(OC)ccc5c4CCN3C[C@H]2C[C@@H](OC(=O)COc2ccc(OC)cc2)[C@@H]1OC
inactive: Potency [1] | activity (max response) [12] -9.25%

CC(C)C(C)C=CC(C)C1CCC2C3=CC=C4CC(O)CCC4(C)C3CCC21C (configuration not stated)
inactive: Potency [1] | Potency [4] | Potency [5] | Potency [6] | Potency [7] | Potency [8] | Potency [9] | activity (max response) [12] 11.2% | Potency [10]

O=C1OCCN1/N=C/c1ccc([N+](=O)[O-])o1
inactive: Potency [1] | activity (max response) [12] -0.921%

Cc1nc(NC(=O)N2CCC[C@H]2C(N)=O)sc1-c1csc(C(C)(C)C)n1
active: Potency [1] 7.42 µM
inactive: activity (max response) [12] -23.3%

Nc1ccc(N)c([N+](=O)[O-])c1
inactive: activity (max response) [12] -20.8%
active: Potency [1] 24.3 µM

NC1(c2ccc(-c3nc4ccn5c(=O)[nH]nc5c4cc3-c3ccccc3)cc2)CCC1
active: Potency [1] 3.72 µM | Potency [3] 20900 nM | Potency [7] 1660 nM | Potency [8] 2090 nM | Potency [9] 1480 nM | Potency [12] 20.6 µM and 17.8 µM | Potency [10] 10.3 µM and 7.94 µM

CC(C)(C)c1[nH]cnc1/C=c1\[nH]c(=O)/c(=C/c2ccccc2)[nH]c1=O
active: Potency [1] 0.0833 µM | Potency [12] 39.8 nM

CC(C)n1cnc2c(NCCc3ccc(O)cc3)nc(-c3csc4ccccc34)nc21
inactive: Potency [10]
active: Potency [1] 14.8 µM | Potency [4] 3720 nM | Potency [6] 14800 nM | Potency [7] 13200 nM | Potency [8] 7430 nM | Potency [9] 5260 nM

Nc1nc(=S)c2[nH]cnc2[nH]1
active: Potency [1] 0.934 µM | Potency [6] 20900 nM | Potency [12] 3.26 µM and 2.82 µM | Potency [10] 731 nM and 1.12 µM

CCn1c(-c2nonc2N)nc2c(C#CC(C)(C)O)ncc(OC[C@H]3CCCNC3)c21
active: Potency [1] 16.6 µM | Potency [4] 52.6 nM | Potency [7] 18700 nM | Potency [8] 23500 nM | Potency [9] 14800 nM | Potency [12] 28200 nM

CCCCC(CC)COC(=O)/C=C/c1ccc(OC)cc1 (configuration not stated)
inactive: Potency [1] | activity (max response) [12] 1.77%

Clc1ccc2c(c1)Nc1ccccc1S2
inactive: Potency [1] | activity (max response) [12] -11.9%

COc1ccc(S(=O)(=O)Nc2cccnc2Nc2ccc(O)cc2)cc1
active: Potency [1] 0.934 µM | Potency [4] 3320 nM | Potency [6] 3320 nM | Potency [7] 2350 nM

CC(C)n1nc(-c2ccc3oc(N)nc3c2)c2c(N)ncnc21
active: Potency [1] 36.6 nM and 29.5 nM | Potency [7] 33.2 nM | Potency [8] 46.9 nM | Potency [9] 469 nM | Potency [12] 100 nM | Potency [10] 0.0708 µM

COc1cc(C)c(Cc2cnc(N)nc2N)cc1OC
inactive: Potency [1] | activity (max response) [12] -2.95%

COc1cc2ncnc(Nc3ccc(O)c(Br)c3)c2cc1OC
active: Potency [1] 1.16 µM and 662 nM | Potency [12] 3550 nM

O=C(Cn1ccnc1[N+](=O)[O-])NCc1ccccc1
inactive: Potency [1] | activity (max response) [12] -1.05%

Clc1cc2c(NC3CCCC3)nnc(-c3ccncc3)c2cc1Cl
inactive and 18.6 µM (active): Potency [1]
inactive: activity (max response) [12] -2.48%

Cn1cnc2c1c(=O)[nH]c(=O)n2C
active: Potency [8] 18700 nM | Potency [9] 23500 nM
inactive: Potency [1] | activity (max response) [12] 4.02% and 2.06% | Potency [10]

COc1cc(C(=O)NC2CCN(C)CC2)ccc1Nc1ncc2c(n1)N(C1CCCC1)CCC(=O)N2C(C)C
active: Potency [1] 5.9 µM | Potency [4] 9350 nM | Potency [5] 16600 nM | Potency [6] 11800 nM | Potency [10] 25.1 µM

CC(=O)OC[C@@H]1O[C@@H](n2ccc(=O)[nH]c2=O)[C@H](OC(C)=O)[C@H]1OC(C)=O
inactive: Potency [1] | Potency [5] | Potency [6] | Potency [7] | Potency [9] | activity (max response) [12] -1.19% | Potency [10]
